Data: PubChem BioAssay
Calls of active or inactive are those of the source.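 The calls were made as follows, unless noted: active = NADPH fluorescence slope more negative than the mean of all samples by about 3 SD, 99.7% confidence; inactive = the rest.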

Tests used:
[1] = inhibitors of TNFa-induced NFkB p65 translocation, primary screen, imaging, HUVEC, MLSMR starter and 10KST1 sets (AID 438;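 active = inhibition above 20% together with a positive visual image hit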;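 also: compound added about 3h40 before a 20 min TNFalpha stimulation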;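 as to inhibition: signal is the nuclear over cytoplasmic p65 intensity ratio per well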); conditions: HUVEC TNFa-induced p65 nuclear translocation; cell count: measured here: nuclei count (cytotoxicity indicator), at 2.08 µM; inhibition: at 2 µM, stronger effect = higher value, 0% TNFa-plus-vehicle, 100% no-TNFa wells
[2] = inhibitors of mutant huntingtin aggregation, primary screen, imaging, exon1htt(103Q)mCFP cells, high-content imaging (AID 483;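 active = visual image review flags a hit and inhibition of aggregation exceeds 20%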;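 also: compound exposure lasted 3 days before fixation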;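 as to nuclei count: percent of the per-plate median nuclei count of sample wells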); conditions: exon1htt(103Q)mCFP cell line, aggregate imaging, at 2 µM; inhibition of aggregation: stronger effect = higher value; nuclei count: measured here: cell count, toxicity
[3] = inhibitors of E-selectin induction by TNFa, primary screen, imaging, HUVEC, immunofluorescence, MLSMR starter and 10KST1 sets (AID 487;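 active = visually confirmed hit in the image check and inhibition above 20%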;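 as to inhibition: signal is fraction of cell area covered by stained E-selectin grains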;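 as to nuclei count: 100% = median nuclei count of all wells on the same plate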); conditions: HUVEC TNFalpha-induced E-selectin immunofluorescence imaging, at 2 µM; inhibition: stronger effect = higher value; nuclei count: measured here: cell number, toxicity
[4] = molecular target: Voltage-gated potassium channel subunit beta-2 (Rattus norvegicus) (UniProt P62483); assay: KvBeta enzyme negative modulators, primary screen, biochemical, NADPH fluorescence (AID 622;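 active = fluorescence slope higher than the sample average by over 3 SD, cut at about -0.22 in these data, passing the limit was not always enough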;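 also: slope of raw intensity against log time taken from 70 to 1610 s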); conditions: recombinant KvBeta, 4-cyanobenzaldehyde reduction, at 10 µM, stronger effect = higher value
Voltage-gated potassium channel subunit beta-2 (Rattus norvegicus), sequence (P62483 whole entry, looked up): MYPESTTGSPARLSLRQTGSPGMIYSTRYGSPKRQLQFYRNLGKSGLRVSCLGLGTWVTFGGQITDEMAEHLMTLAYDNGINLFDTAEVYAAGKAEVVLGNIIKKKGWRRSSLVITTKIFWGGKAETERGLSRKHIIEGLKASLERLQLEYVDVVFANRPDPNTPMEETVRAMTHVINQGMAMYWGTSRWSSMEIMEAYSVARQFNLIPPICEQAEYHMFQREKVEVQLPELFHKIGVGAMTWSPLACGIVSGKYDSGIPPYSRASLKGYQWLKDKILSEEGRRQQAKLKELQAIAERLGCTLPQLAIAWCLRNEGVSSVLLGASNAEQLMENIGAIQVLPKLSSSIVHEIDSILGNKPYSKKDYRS

[5] = molecular target: Voltage-gated potassium channel subunit beta-2 (Rattus norvegicus) (UniProt P62483); assay: KvBeta positive modulators, primary screen, biochemical, NADPH fluorescence (AID 623); conditions: Recombinant KvBeta, NADPH fluorescence decrease slope, 10 min; at 10 µM; stronger effect = lower value;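 also: fluorescence intensity change per second fitted from 20 to 320 s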
[6] = molecular target: Alpha-2C adrenergic receptor (Homo sapiens) (UniProt P18825); assay: modulators of alpha2C/GIRK thallium flux, primary screen, cell-based, HEK293 alpha2C/GIRK1/2 (AID 624;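 active = fluorescence slope after compound addition differing from the mean of all screened samples at 99.7% confidence, in either direction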;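 also: slope of fluorescence ratio to pre-addition baseline per second over 15 to 24 s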); conditions: thallium flux BTC fluorescence, at 10 µM, actives lie on both sides
Alpha-2C adrenergic receptor (Homo sapiens), sequence (P18825 whole entry, looked up): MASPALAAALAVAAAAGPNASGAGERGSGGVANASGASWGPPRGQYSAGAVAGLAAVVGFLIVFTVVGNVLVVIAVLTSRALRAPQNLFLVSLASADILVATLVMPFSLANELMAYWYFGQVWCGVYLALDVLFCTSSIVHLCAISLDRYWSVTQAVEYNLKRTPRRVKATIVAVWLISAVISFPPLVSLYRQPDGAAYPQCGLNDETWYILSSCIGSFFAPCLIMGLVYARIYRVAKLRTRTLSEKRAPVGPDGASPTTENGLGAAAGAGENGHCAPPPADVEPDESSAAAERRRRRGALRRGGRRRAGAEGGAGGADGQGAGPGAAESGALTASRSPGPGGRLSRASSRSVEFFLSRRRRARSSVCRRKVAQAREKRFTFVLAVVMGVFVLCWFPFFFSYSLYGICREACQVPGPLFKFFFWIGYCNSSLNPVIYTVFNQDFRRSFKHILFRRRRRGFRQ

[7] = inhibitors of Sendai virus-induced IRF3 signaling, primary screen, TLR/RLR signaling modifier project, cell-based, Sendai virus stimulus, luciferase, 10K MLSCN set (AID 602276;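 active = inhibition at or above 50% at 10 µM; inactive = inhibition below 50%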;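 also: firefly luciferase from ISG56 promoter only with Renilla not read in this screen; 0% = Sendai virus plus DMSO and 100% = medium plus DMSO without virus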); conditions: HEK293 RL24 IRF3 luciferase reporter, at 10 µM, stronger effect = higher value
[8] = inhibitors of poly I:C-induced TLR3 signaling, primary screen, cell-based, poly I:C stimulus, luciferase, 10K MLSCN set (AID 602277;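 active = inhibition of the reporter signal at or above 50%; inactive = inhibition below 50%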); conditions: HEK293-TLR3 RL24 IRF3 luciferase reporter, at 10 µM, stronger effect = higher value

Compound | cell count [1] | inhibition [1] | inhibition of aggregation [2] | nuclei count [2] [%] | inhibition [3] | nuclei count [3] [%] | fluorescence slope [4] | NADPH fluorescence slope [5] | slope [6] | inhibition [7] | inhibition [8]
CCCNS(=O)(=O)c1ccc(OCC(=O)NCc2ccco2)cc1 | 603 | 11.7% (inactive) | -6% (inactive) | 110 | -76.7% (inactive) | 126 | -0.478 (inactive) | 8.5e-05 (inactive) | 0.00584 (inactive) | -6.02% (inactive) | -17.4% (inactive)
CC(C)(C)c1nnc(NC(=O)C2CCN(c3ncccn3)CC2)s1 | 547 | -9.2% (inactive) | -2.6% (inactive) | 106 | -13.7% (inactive) | 111 | -0.512 (inactive) | -3.5e-05 (inactive) | 0.00755 (inactive) | 5.09% (inactive) | 31.5% (inactive)
COc1ccccc1N1C(=O)CCC1(C#N)c1ccccc1 (configuration not stated) | 567 | 6.9% (inactive) | -0.9% (inactive) | 87.7 | -30.3% (inactive) | 72.2 | -0.62 (inactive) | 6e-06 (inactive) | 0.0062 (inactive) | -5.14% (inactive) | 9.48% (inactive)
O=C(NCc1ccccn1)c1cc(-n2cnnc2)ccc1Cl | 365 | -3.9% (inactive) | -1.2% (inactive) | 112 | -3.1% (inactive) | 110 | -0.502 (inactive) | -3.7e-05 (inactive) | 0.00641 (inactive) | 2.94% (inactive) | 10.6% (inactive)
CCN(CCCNC(=O)CC1Oc2ccc(C)cc2NC1=O)Cc1ccccc1 (configuration not stated) | 548 | 5.1% (inactive) | 30.8% (inactive) | 102 | -42.9% (inactive) | 128 | -0.495 (inactive) | -4.4e-05 (inactive) | 0.00631 (inactive) | -5.16% (inactive) | 30.7% (inactive)
NC(=O)NC(c1ccccc1)c1ccccc1F (configuration not stated) | 565 | -4.8% (inactive) | 12.6% (inactive) | 99.1 | 36.7% (inactive) | 88.9 | -0.317 (inactive) | 5.1e-06 (inactive) | 0.00595 (inactive) | 2.53% (inactive) | 25.9% (inactive)
CCN1C(=O)c2ccccc2S(=O)(=O)c2ccc(C(=O)NCc3cccnc3)cc21 | 804 | -6.4% (inactive) | -35.7% (inactive) | 107 | -50.1% (inactive) | 129 | -0.569 (inactive) | -4.8e-05 (inactive) | 0.00634 (inactive) | -13.6% (inactive) | 1.79% (inactive)
O=C(O)CCn1[nH]c(=O)ccc1=O | 172 | 6.8% (inactive) | 37% (active) | 67.3 | -3% (inactive) | 84.3 | -0.562 (inactive) | 1.7e-06 (inactive) | 0.0053 (inactive) | 21.4% (inactive) | 18% (inactive)
Cc1cc(C)n2c(SCCN3C(=O)c4ccccc4C3=O)nnc2n1 | 787 | -5.1% (inactive) | 12.4% (inactive) | 126 | -8.9% (inactive) | 107 | -0.572 (inactive) | -1.7e-05 (inactive) | 0.00697 (inactive) | 10.1% (inactive) | 24.4% (inactive)
O=C(O)c1ccc2c(c1)N(Cc1ccccc1F)C(=O)c1ccccc1S2=O (configuration not stated) | 585 | -1.2% (inactive) | 17.9% (inactive) | 64.2 | -49.8% (inactive) | 107 | -0.537 (inactive) | -5.5e-07 (inactive) | 0.0062 (inactive) | 11.3% (inactive) | 7.14% (inactive)
CC(=O)N(C)C1(c2nnnn2CCOC(=O)Nc2cccc3ccccc23)CCCC1 | 600 | -8.2% (inactive) | 31.6% (inactive) | 98.9 | -99.1% (inactive) | 105 | -0.61 (inactive) | -5.7e-05 (inactive) | 0.00458 (inactive) | 13% (inactive) | 21.8% (inactive)
COC(=O)CC(C(=O)Nc1cc(C(=O)OC)cc(C(=O)OC)c1)N1CCN(C)CC1 (configuration not stated) | 661 | -7.5% (inactive) | -3.2% (inactive) | 99.8 | -105% (inactive) | 107 | -0.547 (inactive) | -4.3e-05 (inactive) | 0.00646 (inactive) | -2.88% (inactive) | 9.86% (inactive)
CCOc1cccc(/C(O)=C2/C(=O)C(=O)N(CCN3CCOCC3)C2c2cccnc2)c1 (configuration not stated) | 733 | -1.1% (inactive) | -4.6% (inactive) | 104 | -18.1% (inactive) | 97.6 | -0.421 (inactive) | -5e-05 (inactive) | 0.00281 (inactive) | 14.8% (inactive) | 28.3% (inactive)
COc1cc(S(=O)(=O)N2CCOCC2)ccc1NC(=O)COC(=O)C12CC3CC(CC(C3)C1)C2 | 533 | -24.9% (inactive) | -8.6% (inactive) | 108 | 27.1% (inactive) | 89.4 | -0.258 (inactive) | 2.4e-06 (inactive) | 0.00665 (inactive) | 8.59% (inactive) | 19.8% (inactive)
CC(C)C(NC(=O)c1ccco1)C(=O)NCC(c1ccco1)N1CCCCC1 (configuration not stated) | 379 | -22% (inactive) | 6.7% (inactive) | 99 | 0% (inactive) | 97.7 | -0.588 (inactive) | -2.6e-05 (inactive) | 0.00507 (inactive) | 3.26% (inactive) | 14.7% (inactive)
Cc1ccc(-c2csc3ncn(-n4c(C)ccc4C)c(=O)c23)o1 | 575 | 6.1% (inactive) | -0.6% (inactive) | 82.8 | 55.1% (active) | 66.1 | -0.468 (inactive) | 3.1e-05 (inactive) | 0.00663 (inactive) | -15.1% (inactive) | 12.5% (inactive)
Cc1cc(C)c2c(=O)n(CC(=O)N3CCC(Cc4ccccc4)CC3)sc2n1 | 611 | 16.6% (inactive) | 3% (inactive) | 104 | -6.1% (inactive) | 121 | -0.559 (inactive) | -6.7e-06 (inactive) | 0.00614 (inactive) | 20.7% (inactive) | 46.2% (inactive)
Cc1ccc(C)c2[nH]c(=O)c(CN(CCN3CCCC3)C(=O)Nc3cccc(Cl)c3)cc12 | 562 | -4.7% (inactive) | 13.8% (inactive) | 67.7 | -35.9% (inactive) | 94.3 | -0.544 (inactive) | -6.8e-05 (inactive) | 0.00448 (inactive) | -139% (inactive) | 78.9% (active)
CCOc1ccccc1C(=O)Nc1cc(=O)n(C)c(=O)n1C | 651 | -0.8% (inactive) | 6.8% (inactive) | 95.8 | 31% (inactive) | 98.4 | -0.416 (inactive) | -4.9e-05 (inactive) | 0.00585 (inactive) | 14.8% (inactive) | 39.7% (inactive)
CC(C)CCn1c(=O)c2ccccc2n2c(CN(C)Cc3ccccc3)nnc12 | 486 | -14.2% (inactive) | 0.2% (inactive) | 101 | -78.1% (inactive) | 170 | -0.537 (inactive) | 1.9e-05 (inactive) | 0.00576 (inactive) | 8.18% (inactive) | 26.3% (inactive)
COc1ccc(C(C)=O)c(OC(=O)c2ccc(OC)c(OC)c2)c1 | 372 | -0.3% (inactive) | 3.6% (inactive) | 88.8 | -76% (inactive) | 100 | -0.376 (inactive) | 8.8e-06 (inactive) | 0.00658 (inactive) | 13.2% (inactive) | 22.8% (inactive)
Cc1ccc(-c2noc(CCC(=O)NCCc3ccccc3Cl)n2)cc1 | 287 | -1.2% (inactive) | 19.9% (inactive) | 91 | 5.2% (inactive) | 88.4 | -0.409 (inactive) | -3.6e-05 (inactive) | 0.00258 (inactive) | 10.3% (inactive) | 21.8% (inactive)
CCc1ccc2[nH]c(=O)c(C(c3nnnn3CC3CCCO3)N3CCCc4ccccc43)cc2c1 (configuration not stated) | 339 | -8.5% (inactive) | 12.7% (inactive) | 87.5 | 22.4% (inactive) | 97.3 | -0.422 (inactive) | -4.4e-05 (inactive) | 0.00442 (inactive) | 22.7% (inactive) | 32.6% (inactive)
O=C(O)c1cc2c(s1)CCCC2 | 473 | 6.3% (inactive) | 8.1% (inactive) | 100 | 15.7% (inactive) | 111 | -0.383 (inactive) | -2.9e-06 (inactive) | 0.00578 (inactive) | 4.53% (inactive) | 8.58% (inactive)
CCC(C(=O)O)n1c(C(F)(F)F)nc2ccccc21 (configuration not stated) | 717 | -29.6% (inactive) | 4.1% (inactive) | 103 | -6.3% (inactive) | 108 | -0.558 (inactive) | -2.1e-05 (inactive) | 0.00512 (inactive) | 7.44% (inactive) | 14.4% (inactive)
Cc1sc(NC(=O)CSc2nnc(COc3ccccc3)n2C)c(C#N)c1C | 602 | 2.2% (inactive) | 15.6% (inactive) | 93.8 | -77.2% (inactive) | 113 | -0.335 (inactive) | 5.1e-06 (inactive) | 0.00494 (inactive) | -3.28% (inactive) | -13.7% (inactive)
CCOCCCNC(=O)C(c1ccc(C)cc1)N(Cc1ccc2c(c1)OCO2)C(=O)c1cnccn1 (configuration not stated) | 275 | 13.1% (inactive) | 16.3% (inactive) | 102 | -40.9% (inactive) | 107 | -0.471 (inactive) | 4.1e-05 (inactive) | 0.00515 (inactive) | 9.6% (inactive) | 17% (inactive)
